PP1 inh: counter-screen for PP5 inhibitors: inhibitors of human PP1-alpha | P62136 | purified PP1alpha, OMFP fluorescence | inhibition, % at 6.7 µM | 320,000 tested, 0.9% active;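 active means inhibition above the mean inhibition of all tested compounds plus 3 SD, computed separately for each screening campaign, cut at about 15% in these data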
Target sequence (P62136 whole entry, looked up): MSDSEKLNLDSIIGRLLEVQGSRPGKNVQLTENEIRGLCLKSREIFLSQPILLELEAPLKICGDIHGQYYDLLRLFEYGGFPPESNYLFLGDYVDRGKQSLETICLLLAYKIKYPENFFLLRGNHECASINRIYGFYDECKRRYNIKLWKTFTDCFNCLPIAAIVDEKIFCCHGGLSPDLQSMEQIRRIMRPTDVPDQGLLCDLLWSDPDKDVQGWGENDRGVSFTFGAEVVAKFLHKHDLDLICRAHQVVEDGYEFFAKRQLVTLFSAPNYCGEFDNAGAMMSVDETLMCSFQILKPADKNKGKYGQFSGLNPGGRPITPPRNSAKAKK
CSC inhib: blocks cancer stem cells; cancer stem cell-like cells viability, luminescence; inhibition, % at 7.5 µM; 300,000 tested, 1.1% active; AID 2717; in the data active means inhibition above about 75%; inconclusive means no clear call, values can overlap the other calls; tested in HMLE shEcad cells
Beta apoptosis: blocks beta cell apoptosis. INS-1E cytokine-induced death, ATP luminescence, 48 h; percent of positive-control rescue, neutral wells zero. protection from apoptosis, % (no concentration beside the values). 300,000 tested, 0.8% active;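 active means Every replicate reaches about 75%, or at least half do and their mean reaches it too, limit read from the data; inconclusive means At least half of replicates reach the limit but their mean does not; inactive means Under half of replicates reach the limit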;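 further: 0% = cytokine-treated negative control wells and 100% = positive control rescue; higher means more ATP so stronger rescue from cytokine killing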
PP5 primary: blocks human protein phosphatase 5 activity; P53041; purified PP5c, OMFP substrate fluorescence; inhibition, % at 6.7 µM; 320,000 tested, 0.18% active; AID 1987;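 active means inhibition above the campaign's mean inhibition across all tested compounds plus 3 SD, cut at about 9.5% in these data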;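 further: 0% = DMSO only and 100% = 100 µM cantharidin control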
SKKanGAS inh: blocks kanamycin growth of S. pyogenes SKKanGAS strain. BacTiter-Glo, 6 h. inhibition, % at 7.5 µM. 300,000 tested, 1.3% active. AID 1662;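 active means mean replicate score, as percent of positive control median, at least 50; inconclusive means mean below 50 but one replicate at or above 50; inactive means mean and every replicate below 50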;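 further: strain carries kanamycin resistance gene driven by streptokinase promoter and grows in 40 µg/ml kanamycin; loss of luminescence reflects streptokinase promoter inhibition or plain growth inhibition; 0% = median of DMSO wells and 100% = positive control at its reference dose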
The depositor's hits bear a star; ? = inconclusive; / = not tested or not shown. Sampled rows, rich in hits. Any-hit rate of the full collection: about 3.1%.

SMILES	PP1 inh	CSC inhib	Beta apoptosis	PP5 primary	SKKanGAS inh
C=CCc1cccc(/C=N/NC(=O)c2ccc3nc[nH]c3c2)c1O	2.0	94.2*	83.7*	4.0	2.8
COc1ccc(N(CC(=O)N2CCN(Cc3ccccc3)CC2)S(C)(=O)=O)cc1OC	0.1	-6.9	-3.7	0.5	0.3
CN(C)c1ccc(/C=C(\NC(=O)c2ccccc2)C(=O)NCc2cccnc2)cc1	5.7	/	-0.1	-1.6	3.7
O=c1oc2c(O)c(O)cc3c(=O)oc4c(O)c(O)cc1c4c23	27.5*	11.0	/	-0.3	/
CCC/C(=C1/c2ccccc2C(=O)N1c1ccccc1)c1ccc(O[C@@H]2CCCCO2)cc1	/	56.4	5.1	/	/
Cc1ccccc1C(=O)N1CCN(c2ccc(NC(=O)c3ccc([N+](=O)[O-])o3)cc2)CC1	-2.2	90.9*	21.9	-0.1	19.2
COc1cc(CNC(C)c2ccccc2)cc(Br)c1OCc1ccc(F)cc1 (stereo not given)	13.7	55.8	113.4*	3.9	12.5
CCOc1ccc(OCCNC(=O)c2ccc3c(c2)nnn3CC)cc1	/	-0.6	9.8	/	/
CN(C)CCCN(C(=O)c1ccc(S(=O)(=O)N(C)Cc2ccccc2)cc1)c1nc2cc3c(cc2s1)OCO3	9.0	6.8	113.7*	3.0	5.2
CNC(=O)C(=O)Nc1nc(C23CC4CC(CC(C4)C2)C3)cs1	10.5	2.7	1.1	0.9	7.5
Cc1cc(C(=O)OC(C(=O)Nc2cccc(C(F)(F)F)c2)c2ccccc2)c(C)o1 (stereo not given)	2.6	-20.6	3.7	6.7	71.2*
CC(=O)N1CCN(CC(=O)Nc2c(Cl)ccc(C)c2Cl)CC1	-2.9	-6.6	-2.2	-1.3	2.2
CCN(CC)CCOCCOc1cc(C)c(Cl)c(C)c1	1.7	88.7*	-3.3	0.7	-2.6
O=C(N/N=C/c1ccc[nH]1)c1ccc(COc2cccc3cccnc23)cc1	2.0	99.8*	99.7*	1.4	18.3
CC1CCN(CCOCCOc2ccc(Br)cc2Cl)CC1	1.6	/	-6.9	2.4	0.6
Nc1ncnc2c1ncn2[C@@H]1O[C@H](CNCc2ccc(OCC(=O)Nc3nccs3)cc2)[C@@H](O)[C@H]1O	/	/	-3.9	/	/
Cc1ccccc1-c1cc(C(=O)Nc2sc(C)c(C)c2C(N)=O)c2ccccc2n1	2.7	/	92.9*	3.2	47.0
CC(=O)Nc1nc(NC(=O)/C=C/c2ccccc2)n(-c2ccccc2)n1	2.4	14.1	13.0	1.5	96.7*
COc1ccc(OC)c2sc(NC(=O)CCS(=O)(=O)c3ccccc3)nc12	5.2	109.4*	25.2	3.8	-11.0
CCn1c2ccccc2c2cc(NS(=O)(=O)c3ccc(C)cc3)ccc21	2.5	83.5*	-0.7	5.8	18.6
O=C(COC(=O)/C=C/c1ccc([N+](=O)[O-])cc1)NC1CCCCC1	-3.9	2.3	-3.2	0.2	/
Cc1cccc(NC(=O)c2nc[nH]c2C(=O)NCCCCCNC(=O)OC(C)(C)C)c1	3.6	4.0	12.3	5.2	/
Cc1ccc2sc(NNC(=O)c3cc(=O)c4ccccc4o3)nc2c1C	7.5	52.7	/	1.5	86.0*
O=C(Cc1ccccc1)Nc1ncnc2c1C(c1ccccc1)c1c(ccc3ccccc13)O2 (stereo not given)	/	42.0	13.2	/	/
CCCCNC(=S)N=Nc1c(O)n(Cc2ccccc2)c2ccccc12	-2.7	80.1*	8.0	0.7	21.6
SMILES	PP1 inh	CSC inhib	Beta apoptosis	PP5 primary	SKKanGAS inh
N/C(=C\C(=O)c1cc(Cl)ccc1O)C(Cl)(Cl)Cl	0.2	85.5*	11.6	-1.0	-9.7
O=C(Cn1nc(CNc2ccc(Cl)cc2)[n+]2c1CCCCC2)c1ccccc1	0.8	3.9	4.3	-1.6	11.2
CC(C)(C)c1ccc(S(=O)(=O)Nc2cccc(C3OCCCO3)c2)cc1	1.7	-7.6	-1.2	3.2	-19.0
Cc1cccc(C(=O)NCC(=O)N2CCOCC2)c1	0.6	-10.7	/	2.7	50.8*
CC(C)CN1CCNC(=O)C1CC(=O)NCc1cnn(-c2cccc(F)c2)c1 (stereo not given)	-2.1	0.3	-0.5	-0.7	5.4
O=C(NC12CC3CC(CC(C3)C1)C2)c1ccc(-c2ccc(Cl)cc2)o1	2.6	13.0	14.5	2.1	24.2
O=[N+]([O-])c1cc(Br)c(O)c(C=Nc2ccc(N3CCOCC3)cc2)c1	1.5	8.0	0.3	4.5	17.8
O=C(O)c1ccc(Cn2ccc3ccccc32)o1	-0.6	-15.6	/	-1.1	14.6
COc1cccc(C(=O)OCC(=O)Nc2nnc(-c3ccccc3)o2)c1	7.6	-3.2	2.3	0.7	67.9*
O=C(CSc1cccc[n+]1[O-])C12CC3CC(CC(C3)C1)C2	-1.3	-3.3	-2.1	1.2	-6.0
O=C(CCCc1nc(-c2ccc(Cl)cc2)no1)NC1CCCC1	-3.8	33.1	106.9*	0.0	-18.0
